# Assay results published in publication PMC9911399, “Two distinct binding modes provide the RNA-binding protein RbFox with extraordinary sequence specificity”.
# Residue numbers refer to the chain shown, from its start. Over roughly 16,000 sequences, “ka relative to ugcaugu” has its median near 0.0091; the highest 2% begin near 0.032. For the sample, the highest values were picked, then their nearest neighbours and some sequences at random.
# T1: RBFOX1 RRM (Homo sapiens, UniProt Q9NWB1 109-208)
# T1 sequence: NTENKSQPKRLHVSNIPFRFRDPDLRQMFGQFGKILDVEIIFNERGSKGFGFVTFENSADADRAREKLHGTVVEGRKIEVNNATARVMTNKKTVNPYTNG
# B1: CUGGCAC (DNA:RNA)
# RNA: GGGAGACCGGAAUUCAGAUUGUCCCUGGCACUUAAAUCCCGUCGUAGCCACCA
# DNA 1: CAATCTGAATTCCGGTCTCCC
# DNA 2: TGGTGGCTACGACGGGATT
# B2: UGGCAGU (DNA:RNA)
# RNA: B1 RNA with C25U, U26G, G28C, C29A, A30G, C31U
# DNA 1: CAATCTGAATTCCGGTCTCCC
# DNA 2: TGGTGGCTACGACGGGATT
# B3: UGGGCAG (DNA:RNA)
# RNA: B1 RNA with C25U, U26G, C31G
# DNA 1: CAATCTGAATTCCGGTCTCCC
# DNA 2: TGGTGGCTACGACGGGATT
# B4: UGGGCAC (DNA:RNA)
# RNA: B1 RNA with C25U, U26G
# DNA 1: CAATCTGAATTCCGGTCTCCC
# DNA 2: TGGTGGCTACGACGGGATT
# B5: UGGCACU (DNA:RNA)
# RNA: B1 RNA with C25U, U26G, G28C, C29A, A30C, C31U
# DNA 1: CAATCTGAATTCCGGTCTCCC
# DNA 2: TGGTGGCTACGACGGGATT
# B6: CUGGCAG (DNA:RNA)
# RNA: B1 RNA with C31G
# DNA 1: CAATCTGAATTCCGGTCTCCC
# DNA 2: TGGTGGCTACGACGGGATT
# B7: CCGCAGU (DNA:RNA)
# RNA: B1 RNA with U26C, G28C, C29A, A30G, C31U
# DNA 1: CAATCTGAATTCCGGTCTCCC
# DNA 2: TGGTGGCTACGACGGGATT
# B8: AACCGUA (DNA:RNA)
# RNA: GGGAGACCGGAAUUCAGAUUGUCCAACCGUAUUAAAUCCCGUCGUAGCCACCA
# DNA 1: CAATCTGAATTCCGGTCTCCC
# DNA 2: TGGTGGCTACGACGGGATT
# B9: CGCCCCG (DNA:RNA)
# RNA: B8 RNA with A25C, A26G, G29C, U30C, A31G
# DNA 1: CAATCTGAATTCCGGTCTCCC
# DNA 2: TGGTGGCTACGACGGGATT
# B10: UUGCACU (DNA:RNA)
# RNA: B1 RNA with C25U, G28C, C29A, A30C, C31U
# DNA 1: CAATCTGAATTCCGGTCTCCC
# DNA 2: TGGTGGCTACGACGGGATT
# B11: GGGAUAU (DNA:RNA)
# RNA: B1 RNA with C25G, U26G, G28A, C29U, C31U
# DNA 1: CAATCTGAATTCCGGTCTCCC
# DNA 2: TGGTGGCTACGACGGGATT
# B12: UAAGUGG (DNA:RNA)
# RNA: B8 RNA with A25U, C27A, C28G, G29U, U30G, A31G
# DNA 1: CAATCTGAATTCCGGTCTCCC
# DNA 2: TGGTGGCTACGACGGGATT
# B13: GUUAAGA (DNA:RNA)
# RNA: B8 RNA with A25G, A26U, C27U, C28A, G29A, U30G
# DNA 1: CAATCTGAATTCCGGTCTCCC
# DNA 2: TGGTGGCTACGACGGGATT
# B14: UGGGGUC (DNA:RNA)
# RNA: B1 RNA with C25U, U26G, C29G, A30U
# DNA 1: CAATCTGAATTCCGGTCTCCC
# DNA 2: TGGTGGCTACGACGGGATT
# B15: GUGGGUC (DNA:RNA)
# RNA: B1 RNA with C25G, C29G, A30U
# DNA 1: CAATCTGAATTCCGGTCTCCC
# DNA 2: TGGTGGCTACGACGGGATT
# B16: CUGGGUC (DNA:RNA)
# RNA: B1 RNA with C29G, A30U
# DNA 1: CAATCTGAATTCCGGTCTCCC
# DNA 2: TGGTGGCTACGACGGGATT
# B17: UGGUCUU (DNA:RNA)
# RNA: B1 RNA with C25U, U26G, G28U, A30U, C31U
# DNA 1: CAATCTGAATTCCGGTCTCCC
# DNA 2: TGGTGGCTACGACGGGATT
# B18: CUGGUCU (DNA:RNA)
# RNA: B1 RNA with C29U, A30C, C31U
# DNA 1: CAATCTGAATTCCGGTCTCCC
# DNA 2: TGGTGGCTACGACGGGATT
# B19: UGGGUCU (DNA:RNA)
# RNA: B1 RNA with C25U, U26G, C29U, A30C, C31U
# DNA 1: CAATCTGAATTCCGGTCTCCC
# DNA 2: TGGTGGCTACGACGGGATT
# B20: CAUUGUG (DNA:RNA)
# RNA: B8 RNA with A25C, C27U, C28U, A31G
# DNA 1: CAATCTGAATTCCGGTCTCCC
# DNA 2: TGGTGGCTACGACGGGATT
# B21: GGUCGAG (DNA:RNA)
# RNA: B8 RNA with A25G, A26G, C27U, U30A, A31G
# DNA 1: CAATCTGAATTCCGGTCTCCC
# DNA 2: TGGTGGCTACGACGGGATT
# B22: AGGUCCC (DNA:RNA)
# RNA: B1 RNA with C25A, U26G, G28U, A30C
# DNA 1: CAATCTGAATTCCGGTCTCCC
# DNA 2: TGGTGGCTACGACGGGATT
# B23: UGUUUGA (DNA:RNA)
# RNA: B8 RNA with A25U, A26G, C27U, C28U, G29U, U30G
# DNA 1: CAATCTGAATTCCGGTCTCCC
# DNA 2: TGGTGGCTACGACGGGATT
# B24: UGUGUGU (DNA:RNA)
# RNA: B1 RNA with C25U, U26G, G27U, C29U, A30G, C31U
# DNA 1: CAATCTGAATTCCGGTCTCCC
# DNA 2: TGGTGGCTACGACGGGATT
# B25: UGCUGUG (DNA:RNA)
# RNA: B8 RNA with A25U, A26G, C28U, A31G
# DNA 1: CAATCTGAATTCCGGTCTCCC
# DNA 2: TGGTGGCTACGACGGGATT
# B26: CGUUUGA (DNA:RNA)
# RNA: B8 RNA with A25C, A26G, C27U, C28U, G29U, U30G
# DNA 1: CAATCTGAATTCCGGTCTCCC
# DNA 2: TGGTGGCTACGACGGGATT
# B27: UGUGUUU (DNA:RNA)
# RNA: B8 RNA with A25U, A26G, C27U, C28G, G29U, A31U
# DNA 1: CAATCTGAATTCCGGTCTCCC
# DNA 2: TGGTGGCTACGACGGGATT
# B28: UGUUAAA (DNA:RNA)
# RNA: B8 RNA with A25U, A26G, C27U, C28U, G29A, U30A
# DNA 1: CAATCTGAATTCCGGTCTCCC
# DNA 2: TGGTGGCTACGACGGGATT
# B29: UGUGUUG (DNA:RNA)
# RNA: B8 RNA with A25U, A26G, C27U, C28G, G29U, A31G
# DNA 1: CAATCTGAATTCCGGTCTCCC
# DNA 2: TGGTGGCTACGACGGGATT
# B30: CCUGCUG (DNA:RNA)
# RNA: B1 RNA with U26C, G27U, A30U, C31G
# DNA 1: CAATCTGAATTCCGGTCTCCC
# DNA 2: TGGTGGCTACGACGGGATT
# B31: CUGUGUU (DNA:RNA)
# RNA: B1 RNA with G28U, C29G, A30U, C31U
# DNA 1: CAATCTGAATTCCGGTCTCCC
# DNA 2: TGGTGGCTACGACGGGATT
# B32: UGUCGUU (DNA:RNA)
# RNA: B8 RNA with A25U, A26G, C27U, A31U
# DNA 1: CAATCTGAATTCCGGTCTCCC
# DNA 2: TGGTGGCTACGACGGGATT
# B33: UGUUUGU (DNA:RNA)
# RNA: GGGAGACCGGAAUUCAGAUUGUCCUGUUUGUUUAAAUCCCGUCGUAGCCACCA
# DNA 1: CAATCTGAATTCCGGTCTCCC
# DNA 2: TGGTGGCTACGACGGGATT
# B34: UGUUUUU (DNA:RNA)
# RNA: B33 RNA with G30U
# DNA 1: CAATCTGAATTCCGGTCTCCC
# DNA 2: TGGTGGCTACGACGGGATT
# Biological target: T1, RBFOX1 RRM
# Assay: EMSA; HiTS-Eq, 1 nM pool, 10 min; buffer printed only for the single-RNA assays: 10 mM Tris pH 7.5, 150 mM NaCl, 3.4 mM EDTA, 0.001% NP-40, 30 C
# Conditions: tags: His6 N-terminal (pET28a); label: 5' 32P
# How it was run: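 Purified RbFox RRM, wild type or mutant, was incubated for 10 min in 50 µL with 1 nM of a 5′-radiolabelled RNA pool carrying 7 randomized nucleotides, whose flanks were annealed to DNA oligonucleotides, over a series of increasing protein concentrations. Unbound RNA was resolved on 8% native PAGE, cut out, reverse-transcribed, barcoded by PCR and sequenced on an Illumina HiSeq 2500. Relative association constants were derived from changes in read counts for each RNA species versus the control reaction and normalised to the cognate motif.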
row,Binder,binding signal
1,B1,0.0183 KA relative to UGCAUGU
2,B2,0.0192 KA relative to UGCAUGU
3,B3,0.0337 KA relative to UGCAUGU
4,B4,0.0337 KA relative to UGCAUGU
5,B5,0.0174 KA relative to UGCAUGU
6,B6,0.0227 KA relative to UGCAUGU
7,B7,0.00716 KA relative to UGCAUGU
8,B8,0.00191 KA relative to UGCAUGU
9,B9,0.007 KA relative to UGCAUGU
10,B10,0.021 KA relative to UGCAUGU
11,B11,0.0263 KA relative to UGCAUGU
12,B12,0.00934 KA relative to UGCAUGU
13,B13,0.012 KA relative to UGCAUGU
14,B14,0.0387 KA relative to UGCAUGU
15,B15,0.0192 KA relative to UGCAUGU
16,B16,0.0291 KA relative to UGCAUGU
17,B17,0.0179 KA relative to UGCAUGU

row,Binder,binding signal
1,B18,0.0225 KA relative to UGCAUGU
2,B19,0.0375 KA relative to UGCAUGU
3,B20,0.0157 KA relative to UGCAUGU
4,B21,0.0142 KA relative to UGCAUGU
5,B22,0.00339 KA relative to UGCAUGU
6,B23,0.0341 KA relative to UGCAUGU
7,B24,0.0346 KA relative to UGCAUGU
8,B25,0.0347 KA relative to UGCAUGU
9,B26,0.0182 KA relative to UGCAUGU
10,B27,0.0186 KA relative to UGCAUGU
11,B28,0.0109 KA relative to UGCAUGU
12,B29,0.0299 KA relative to UGCAUGU
13,B30,0.0192 KA relative to UGCAUGU
14,B31,0.0207 KA relative to UGCAUGU
15,B32,0.021 KA relative to UGCAUGU
16,B33,0.0434 KA relative to UGCAUGU
17,B34,0.0221 KA relative to UGCAUGU
